Assay [1] concerns the target T1, Inhibitor of nuclear factor kappa-B kinase subunit epsilon (Homo sapiens) (UniProt Q14164).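 Note: reported values are averaged percent inhibition figures against human IKKε.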
T1 sequence (whole entry): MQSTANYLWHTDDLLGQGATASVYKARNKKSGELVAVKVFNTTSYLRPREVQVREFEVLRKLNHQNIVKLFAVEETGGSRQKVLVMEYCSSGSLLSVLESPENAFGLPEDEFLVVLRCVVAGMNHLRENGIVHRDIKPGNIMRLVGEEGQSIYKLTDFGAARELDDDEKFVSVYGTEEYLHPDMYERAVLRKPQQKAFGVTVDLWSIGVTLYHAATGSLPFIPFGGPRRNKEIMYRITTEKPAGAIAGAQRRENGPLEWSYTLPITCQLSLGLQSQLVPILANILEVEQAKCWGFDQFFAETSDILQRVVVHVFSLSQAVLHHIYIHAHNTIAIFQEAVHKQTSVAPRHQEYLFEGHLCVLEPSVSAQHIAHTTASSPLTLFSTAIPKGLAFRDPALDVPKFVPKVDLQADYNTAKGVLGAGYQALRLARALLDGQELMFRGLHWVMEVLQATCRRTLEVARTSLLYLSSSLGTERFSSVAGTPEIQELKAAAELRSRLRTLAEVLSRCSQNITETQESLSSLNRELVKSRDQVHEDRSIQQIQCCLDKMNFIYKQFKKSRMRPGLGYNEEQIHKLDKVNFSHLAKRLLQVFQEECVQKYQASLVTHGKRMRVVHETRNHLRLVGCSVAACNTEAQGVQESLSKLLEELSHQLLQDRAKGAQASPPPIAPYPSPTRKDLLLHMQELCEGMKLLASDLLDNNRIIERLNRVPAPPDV
The note with it: at 1 µM.

Assay [2] addresses T2, Serine/threonine-protein kinase Nek1 (Homo sapiens) (UniProt Q96PY6).
T2 sequence (whole entry): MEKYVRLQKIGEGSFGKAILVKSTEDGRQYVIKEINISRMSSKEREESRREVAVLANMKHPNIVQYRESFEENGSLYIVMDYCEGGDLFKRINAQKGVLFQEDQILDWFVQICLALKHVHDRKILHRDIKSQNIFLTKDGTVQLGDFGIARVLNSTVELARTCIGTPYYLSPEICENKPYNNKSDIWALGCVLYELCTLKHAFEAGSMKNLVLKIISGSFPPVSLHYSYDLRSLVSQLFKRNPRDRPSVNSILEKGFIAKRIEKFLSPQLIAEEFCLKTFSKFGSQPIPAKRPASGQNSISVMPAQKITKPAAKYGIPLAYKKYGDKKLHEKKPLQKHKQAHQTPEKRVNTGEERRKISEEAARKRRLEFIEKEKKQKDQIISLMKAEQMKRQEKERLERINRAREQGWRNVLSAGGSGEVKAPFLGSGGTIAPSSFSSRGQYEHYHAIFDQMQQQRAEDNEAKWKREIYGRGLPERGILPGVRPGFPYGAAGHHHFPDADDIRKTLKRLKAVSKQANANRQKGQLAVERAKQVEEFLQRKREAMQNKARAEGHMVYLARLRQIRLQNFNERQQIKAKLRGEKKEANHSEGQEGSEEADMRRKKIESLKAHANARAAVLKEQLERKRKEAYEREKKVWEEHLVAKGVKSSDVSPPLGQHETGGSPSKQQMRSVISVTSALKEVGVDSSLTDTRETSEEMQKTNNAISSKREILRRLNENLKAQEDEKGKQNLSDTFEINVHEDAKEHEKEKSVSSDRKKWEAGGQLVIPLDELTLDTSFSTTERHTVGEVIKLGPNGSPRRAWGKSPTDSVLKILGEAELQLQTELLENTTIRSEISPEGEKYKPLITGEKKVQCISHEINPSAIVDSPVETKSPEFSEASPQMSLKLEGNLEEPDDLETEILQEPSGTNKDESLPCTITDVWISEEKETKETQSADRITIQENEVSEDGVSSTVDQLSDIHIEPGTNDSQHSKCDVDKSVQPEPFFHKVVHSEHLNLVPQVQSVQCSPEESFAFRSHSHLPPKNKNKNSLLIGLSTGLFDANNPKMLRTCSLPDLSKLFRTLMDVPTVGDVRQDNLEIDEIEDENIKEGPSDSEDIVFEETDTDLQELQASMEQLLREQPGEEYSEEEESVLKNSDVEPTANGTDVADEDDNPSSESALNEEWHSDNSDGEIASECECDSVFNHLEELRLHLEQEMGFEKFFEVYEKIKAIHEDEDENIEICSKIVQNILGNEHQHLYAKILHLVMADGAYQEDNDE
As to conditions: at 0.1 µM.

The target of assay [3] is T2, Serine/threonine-protein kinase Nek1 (Homo sapiens). As to conditions: at 1 µM.
Assay [4] concerns the target T3, Serine/threonine-protein kinase Nek2 (Homo sapiens) (UniProt P51955).
T3 sequence (whole entry): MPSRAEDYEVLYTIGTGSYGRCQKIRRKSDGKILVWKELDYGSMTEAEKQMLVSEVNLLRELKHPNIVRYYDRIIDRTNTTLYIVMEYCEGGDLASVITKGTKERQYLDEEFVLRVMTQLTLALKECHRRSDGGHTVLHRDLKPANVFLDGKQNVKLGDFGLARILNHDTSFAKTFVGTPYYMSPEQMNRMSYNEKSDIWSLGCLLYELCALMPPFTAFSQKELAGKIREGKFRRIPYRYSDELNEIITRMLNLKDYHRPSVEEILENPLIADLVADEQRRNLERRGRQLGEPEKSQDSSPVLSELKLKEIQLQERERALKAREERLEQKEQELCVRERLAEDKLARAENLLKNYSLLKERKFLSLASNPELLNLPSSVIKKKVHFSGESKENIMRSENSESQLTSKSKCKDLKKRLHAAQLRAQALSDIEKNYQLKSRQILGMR
As to conditions: at 0.1 µM.

In assay [5] the target is T3, Serine/threonine-protein kinase Nek2 (Homo sapiens). As to conditions: at 1 µM.
The target in assay [6] is Serine/threonine-protein kinase Nek6 (Homo sapiens) (UniProt Q9HC98). As to conditions: at 0.1 µM.
Assay [7] shares this target. The note with it: at 1 µM.
The target of assay [8] is Serine/threonine-protein kinase Nek7 (Homo sapiens) (UniProt Q8TDX7). The note with it: at 0.1 µM.
For assay [9] the target is unchanged. As to conditions: at 1 µM.
The target in assay [10] is T4, Serine/threonine-protein kinase Nek9 (Homo sapiens) (UniProt Q8TD19).
T4 sequence (whole entry): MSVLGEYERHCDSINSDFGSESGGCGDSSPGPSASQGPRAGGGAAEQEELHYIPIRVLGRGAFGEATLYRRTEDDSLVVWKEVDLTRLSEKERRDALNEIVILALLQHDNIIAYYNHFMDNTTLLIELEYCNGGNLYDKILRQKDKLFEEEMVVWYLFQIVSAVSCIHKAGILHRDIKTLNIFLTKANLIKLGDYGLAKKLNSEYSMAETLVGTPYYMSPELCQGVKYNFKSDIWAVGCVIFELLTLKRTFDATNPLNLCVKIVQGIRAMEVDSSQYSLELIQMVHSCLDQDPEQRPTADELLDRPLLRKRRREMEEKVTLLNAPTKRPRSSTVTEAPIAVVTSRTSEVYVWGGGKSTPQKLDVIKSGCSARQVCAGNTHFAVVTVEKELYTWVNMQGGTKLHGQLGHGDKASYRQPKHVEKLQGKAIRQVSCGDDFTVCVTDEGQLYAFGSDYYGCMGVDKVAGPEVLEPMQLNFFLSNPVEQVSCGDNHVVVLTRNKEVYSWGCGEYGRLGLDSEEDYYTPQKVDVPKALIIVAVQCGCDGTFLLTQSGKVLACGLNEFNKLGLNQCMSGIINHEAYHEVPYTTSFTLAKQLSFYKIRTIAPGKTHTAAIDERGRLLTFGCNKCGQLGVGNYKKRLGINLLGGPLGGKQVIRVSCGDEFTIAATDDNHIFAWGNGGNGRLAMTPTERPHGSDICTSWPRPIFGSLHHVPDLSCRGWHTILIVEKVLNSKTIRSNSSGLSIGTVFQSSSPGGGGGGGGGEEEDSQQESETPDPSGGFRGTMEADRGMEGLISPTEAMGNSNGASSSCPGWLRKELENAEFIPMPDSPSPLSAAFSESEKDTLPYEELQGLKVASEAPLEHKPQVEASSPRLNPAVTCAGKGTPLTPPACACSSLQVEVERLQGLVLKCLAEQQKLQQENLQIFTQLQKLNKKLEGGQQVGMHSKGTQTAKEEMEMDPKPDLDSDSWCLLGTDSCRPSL
The note with it: at 0.1 µM.

Assay [11] addresses T4, Serine/threonine-protein kinase Nek9 (Homo sapiens). The note with it: at 1 µM.
The target in assay [12] is Serine/threonine-protein kinase PLK1 (Homo sapiens) (UniProt P53350). As to conditions: at 0.1 µM.
Assay [13] has the same target. As to conditions: at 1 µM.
Assay [14] has as its target T5, Dual specificity protein kinase TTK (Homo sapiens) (UniProt P33981).
T5 sequence (whole entry): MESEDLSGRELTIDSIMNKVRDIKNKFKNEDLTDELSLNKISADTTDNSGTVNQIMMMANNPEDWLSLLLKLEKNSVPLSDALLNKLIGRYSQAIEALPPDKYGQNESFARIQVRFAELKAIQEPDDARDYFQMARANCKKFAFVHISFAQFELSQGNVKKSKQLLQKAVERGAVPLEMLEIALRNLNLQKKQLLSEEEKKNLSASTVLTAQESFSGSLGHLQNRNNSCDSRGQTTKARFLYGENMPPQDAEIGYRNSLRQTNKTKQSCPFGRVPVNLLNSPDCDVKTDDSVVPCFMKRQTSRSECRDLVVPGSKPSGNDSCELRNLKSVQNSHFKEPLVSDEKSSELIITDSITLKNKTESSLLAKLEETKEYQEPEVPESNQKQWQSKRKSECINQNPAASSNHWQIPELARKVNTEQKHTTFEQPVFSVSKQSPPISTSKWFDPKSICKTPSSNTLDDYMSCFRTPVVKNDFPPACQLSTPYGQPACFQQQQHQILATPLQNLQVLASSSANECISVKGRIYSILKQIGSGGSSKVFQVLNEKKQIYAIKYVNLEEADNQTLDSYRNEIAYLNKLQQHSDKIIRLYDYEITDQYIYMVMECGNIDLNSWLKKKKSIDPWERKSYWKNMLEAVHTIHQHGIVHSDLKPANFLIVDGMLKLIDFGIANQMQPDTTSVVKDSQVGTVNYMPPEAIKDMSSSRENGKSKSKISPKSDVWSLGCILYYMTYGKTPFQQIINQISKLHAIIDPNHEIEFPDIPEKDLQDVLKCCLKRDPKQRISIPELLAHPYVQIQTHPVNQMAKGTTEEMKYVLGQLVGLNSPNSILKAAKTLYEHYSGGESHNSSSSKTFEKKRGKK
The note with it: at 0.1 µM.

Assay [15] relates to T6, Receptor-type tyrosine-protein kinase FLT3 (Homo sapiens), P36888 [D835Y].
T6 sequence (whole entry): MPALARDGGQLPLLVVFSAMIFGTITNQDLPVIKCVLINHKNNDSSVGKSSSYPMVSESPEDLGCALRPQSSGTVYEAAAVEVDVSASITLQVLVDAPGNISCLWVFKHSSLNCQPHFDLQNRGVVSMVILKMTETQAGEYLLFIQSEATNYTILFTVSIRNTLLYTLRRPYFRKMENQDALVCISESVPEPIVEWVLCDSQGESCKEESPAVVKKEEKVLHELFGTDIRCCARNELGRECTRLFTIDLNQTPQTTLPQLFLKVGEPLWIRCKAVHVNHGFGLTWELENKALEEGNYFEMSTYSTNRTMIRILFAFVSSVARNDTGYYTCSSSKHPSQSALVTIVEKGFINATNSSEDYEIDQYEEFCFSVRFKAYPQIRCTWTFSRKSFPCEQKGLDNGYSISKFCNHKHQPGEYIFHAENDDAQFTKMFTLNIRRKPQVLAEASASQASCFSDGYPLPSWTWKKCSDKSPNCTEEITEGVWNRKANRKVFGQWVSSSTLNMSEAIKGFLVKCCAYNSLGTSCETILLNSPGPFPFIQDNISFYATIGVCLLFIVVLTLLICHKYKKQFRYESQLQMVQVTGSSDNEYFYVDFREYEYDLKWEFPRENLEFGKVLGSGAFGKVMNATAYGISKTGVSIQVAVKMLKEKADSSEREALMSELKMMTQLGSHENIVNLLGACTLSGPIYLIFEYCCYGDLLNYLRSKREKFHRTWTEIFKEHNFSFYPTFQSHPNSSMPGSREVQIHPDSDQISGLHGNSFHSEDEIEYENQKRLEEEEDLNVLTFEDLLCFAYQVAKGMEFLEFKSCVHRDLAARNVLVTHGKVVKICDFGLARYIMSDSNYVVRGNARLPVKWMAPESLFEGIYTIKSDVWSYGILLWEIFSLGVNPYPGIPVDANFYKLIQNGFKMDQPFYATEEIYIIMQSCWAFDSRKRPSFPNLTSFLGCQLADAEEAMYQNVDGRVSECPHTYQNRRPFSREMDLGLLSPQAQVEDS
The note with it: at 1 µM.

Assay [16] deals with Vascular endothelial growth factor receptor 3 (Homo sapiens) (UniProt P35916). The note with it: at 0.1 µM.
Assay [17] shares this target. As to conditions: at 1 µM.
Assay [18] concerns the target Macrophage colony-stimulating factor 1 receptor (Homo sapiens) (UniProt P07333). The note with it: at 0.1 µM.
Assay [19] shares this target. As to conditions: at 1 µM.
In assay [20] the target is Tyrosine-protein kinase Fyn (Homo sapiens) (UniProt P06241). The note with it: at 0.1 µM.

Molecules are shown by their SMILES.

Serine/threonine-protein kinase PLK1 (Homo sapiens), sequence (P53350 whole entry): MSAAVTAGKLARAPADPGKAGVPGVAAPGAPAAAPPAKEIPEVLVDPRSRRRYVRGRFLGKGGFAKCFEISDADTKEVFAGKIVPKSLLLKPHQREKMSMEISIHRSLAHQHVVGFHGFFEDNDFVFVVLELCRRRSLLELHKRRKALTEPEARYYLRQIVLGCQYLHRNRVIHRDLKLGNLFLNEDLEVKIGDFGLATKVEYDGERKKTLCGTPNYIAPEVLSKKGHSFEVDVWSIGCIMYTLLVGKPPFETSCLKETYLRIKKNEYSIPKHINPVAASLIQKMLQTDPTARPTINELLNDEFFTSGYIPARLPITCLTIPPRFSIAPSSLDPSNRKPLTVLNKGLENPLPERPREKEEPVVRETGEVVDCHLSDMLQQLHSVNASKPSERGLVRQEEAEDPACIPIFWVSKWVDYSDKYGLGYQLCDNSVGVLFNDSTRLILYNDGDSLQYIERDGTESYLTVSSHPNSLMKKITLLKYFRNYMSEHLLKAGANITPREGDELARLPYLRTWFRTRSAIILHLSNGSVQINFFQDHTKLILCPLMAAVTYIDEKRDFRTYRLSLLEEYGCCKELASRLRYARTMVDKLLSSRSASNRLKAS
Serine/threonine-protein kinase Nek6 (Homo sapiens), sequence (Q9HC98 whole entry): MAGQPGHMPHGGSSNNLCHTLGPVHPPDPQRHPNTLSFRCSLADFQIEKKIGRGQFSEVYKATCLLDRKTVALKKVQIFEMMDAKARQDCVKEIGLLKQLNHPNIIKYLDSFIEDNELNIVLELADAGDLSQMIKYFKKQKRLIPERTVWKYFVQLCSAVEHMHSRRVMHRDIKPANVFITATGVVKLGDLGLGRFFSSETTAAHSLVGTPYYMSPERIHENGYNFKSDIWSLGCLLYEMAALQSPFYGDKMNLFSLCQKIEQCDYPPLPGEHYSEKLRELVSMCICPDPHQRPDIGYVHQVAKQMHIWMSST
Vascular endothelial growth factor receptor 3 (Homo sapiens), sequence (P35916 whole entry): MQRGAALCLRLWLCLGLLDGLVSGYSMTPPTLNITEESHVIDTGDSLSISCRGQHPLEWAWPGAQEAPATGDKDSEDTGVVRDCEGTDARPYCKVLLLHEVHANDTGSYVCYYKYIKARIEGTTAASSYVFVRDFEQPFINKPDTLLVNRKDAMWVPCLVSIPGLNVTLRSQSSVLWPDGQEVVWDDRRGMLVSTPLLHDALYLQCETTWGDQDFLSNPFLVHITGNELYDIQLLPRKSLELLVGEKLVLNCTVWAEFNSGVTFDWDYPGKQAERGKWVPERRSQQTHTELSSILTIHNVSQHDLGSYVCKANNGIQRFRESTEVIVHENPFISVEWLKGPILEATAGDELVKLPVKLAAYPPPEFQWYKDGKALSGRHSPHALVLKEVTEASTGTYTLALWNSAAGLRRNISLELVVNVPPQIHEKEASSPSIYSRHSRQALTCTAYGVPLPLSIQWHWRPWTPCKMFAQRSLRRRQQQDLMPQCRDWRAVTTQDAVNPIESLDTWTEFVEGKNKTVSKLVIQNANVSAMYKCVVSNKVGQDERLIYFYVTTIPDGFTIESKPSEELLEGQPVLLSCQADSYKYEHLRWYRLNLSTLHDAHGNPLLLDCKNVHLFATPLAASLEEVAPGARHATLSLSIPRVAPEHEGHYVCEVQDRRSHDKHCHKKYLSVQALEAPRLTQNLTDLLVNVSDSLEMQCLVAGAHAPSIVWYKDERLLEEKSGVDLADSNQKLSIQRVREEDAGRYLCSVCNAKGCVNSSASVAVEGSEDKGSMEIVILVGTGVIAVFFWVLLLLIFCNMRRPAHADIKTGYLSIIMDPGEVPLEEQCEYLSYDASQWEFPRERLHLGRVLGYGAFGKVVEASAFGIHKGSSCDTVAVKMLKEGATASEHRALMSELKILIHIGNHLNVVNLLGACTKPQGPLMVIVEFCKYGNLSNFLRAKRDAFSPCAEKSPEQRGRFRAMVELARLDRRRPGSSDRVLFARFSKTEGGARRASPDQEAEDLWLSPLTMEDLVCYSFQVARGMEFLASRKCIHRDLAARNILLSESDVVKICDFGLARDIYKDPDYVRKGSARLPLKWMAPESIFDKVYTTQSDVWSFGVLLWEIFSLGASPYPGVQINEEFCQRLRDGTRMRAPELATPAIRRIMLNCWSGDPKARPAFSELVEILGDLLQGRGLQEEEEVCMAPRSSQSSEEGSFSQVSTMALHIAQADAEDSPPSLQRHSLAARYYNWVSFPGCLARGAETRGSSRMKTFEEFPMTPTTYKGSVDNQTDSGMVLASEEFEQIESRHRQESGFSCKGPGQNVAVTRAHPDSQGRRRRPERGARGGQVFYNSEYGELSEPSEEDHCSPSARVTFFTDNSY
Serine/threonine-protein kinase Nek7 (Homo sapiens), sequence (Q8TDX7 whole entry, looked up): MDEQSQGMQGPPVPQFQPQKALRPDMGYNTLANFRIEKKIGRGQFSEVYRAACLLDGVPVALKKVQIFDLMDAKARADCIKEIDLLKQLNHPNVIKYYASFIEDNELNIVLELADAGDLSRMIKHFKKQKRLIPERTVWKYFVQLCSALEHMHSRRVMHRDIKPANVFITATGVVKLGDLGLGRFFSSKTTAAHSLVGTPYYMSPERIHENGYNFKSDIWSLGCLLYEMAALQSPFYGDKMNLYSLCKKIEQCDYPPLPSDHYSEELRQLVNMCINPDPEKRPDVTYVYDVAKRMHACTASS
Macrophage colony-stimulating factor 1 receptor (Homo sapiens), sequence (P07333 whole entry): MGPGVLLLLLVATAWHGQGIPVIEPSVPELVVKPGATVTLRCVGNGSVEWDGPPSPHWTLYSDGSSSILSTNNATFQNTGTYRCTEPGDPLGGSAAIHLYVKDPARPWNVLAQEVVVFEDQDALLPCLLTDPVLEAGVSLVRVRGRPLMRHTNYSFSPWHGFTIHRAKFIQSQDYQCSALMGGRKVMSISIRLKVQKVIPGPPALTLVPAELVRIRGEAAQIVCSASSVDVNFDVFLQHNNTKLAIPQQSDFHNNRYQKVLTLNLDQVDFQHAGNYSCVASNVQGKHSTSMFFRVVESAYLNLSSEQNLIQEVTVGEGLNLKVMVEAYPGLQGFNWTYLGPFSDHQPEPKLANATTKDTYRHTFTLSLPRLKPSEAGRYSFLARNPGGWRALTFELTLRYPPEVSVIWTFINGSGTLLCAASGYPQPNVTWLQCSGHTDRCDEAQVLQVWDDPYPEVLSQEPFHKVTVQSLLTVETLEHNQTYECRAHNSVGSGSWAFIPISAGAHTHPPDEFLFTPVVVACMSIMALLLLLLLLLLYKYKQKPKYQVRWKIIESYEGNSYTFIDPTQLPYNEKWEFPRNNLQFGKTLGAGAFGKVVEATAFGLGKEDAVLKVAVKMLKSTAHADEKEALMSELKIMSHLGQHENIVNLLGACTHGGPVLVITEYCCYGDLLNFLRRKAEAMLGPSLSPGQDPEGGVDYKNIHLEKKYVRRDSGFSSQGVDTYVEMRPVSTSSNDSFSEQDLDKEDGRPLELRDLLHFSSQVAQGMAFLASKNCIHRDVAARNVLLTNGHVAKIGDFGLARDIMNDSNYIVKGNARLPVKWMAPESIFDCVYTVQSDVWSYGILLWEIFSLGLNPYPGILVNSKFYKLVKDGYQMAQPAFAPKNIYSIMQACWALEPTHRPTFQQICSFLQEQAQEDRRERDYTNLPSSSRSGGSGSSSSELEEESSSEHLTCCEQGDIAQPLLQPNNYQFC
Tyrosine-protein kinase Fyn (Homo sapiens), sequence (P06241 2-537 limits assumed): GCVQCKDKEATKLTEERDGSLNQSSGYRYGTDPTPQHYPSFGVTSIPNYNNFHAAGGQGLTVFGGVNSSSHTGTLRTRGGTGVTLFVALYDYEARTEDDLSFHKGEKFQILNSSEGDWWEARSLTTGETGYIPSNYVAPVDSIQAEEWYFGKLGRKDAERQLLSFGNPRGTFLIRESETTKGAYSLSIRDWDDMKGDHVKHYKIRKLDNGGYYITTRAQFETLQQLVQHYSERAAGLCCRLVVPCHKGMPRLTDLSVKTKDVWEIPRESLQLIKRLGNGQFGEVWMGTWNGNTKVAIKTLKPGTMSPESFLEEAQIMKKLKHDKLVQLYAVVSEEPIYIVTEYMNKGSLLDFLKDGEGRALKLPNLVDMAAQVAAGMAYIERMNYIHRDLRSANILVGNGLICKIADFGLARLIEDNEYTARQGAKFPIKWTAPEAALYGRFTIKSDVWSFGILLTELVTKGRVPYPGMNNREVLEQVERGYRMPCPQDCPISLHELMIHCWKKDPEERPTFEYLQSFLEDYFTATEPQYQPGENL

Usually inhibition stands for the drop in the measured response relative to a control, in per cent. In the case of `[O-][S+]1CCN(Cc2ccc(-c3ccc4ncnc(Nc5ccc(OCc6ccccc6)c(Cl)c5)c4c3)o2)CC1`, the inhibition in assay [1] was found to be 1.71%; in assay [2] it was 0.94%; in assay [3], 0.52%; in [4] it was 3.08%; in assay [5] it was 0.41%; in assay [6] it was 3.35%. Besides, the inhibition turned out to be 1.93% in [7]; 1.32% in [8]; 5.75% in assay [9]; 0.79% in assay [10]; 3.24% in assay [11]; 3.9% in assay [12]. In addition, the inhibition in assay [13] was 2.79%; in assay [14], 8.87%; in assay [15], -1.91%; in assay [16], 7.2%; in assay [17], 11.7%; in assay [18], -0.34%. Moreover, the values for the inhibition in assay [19] and in assay [20] were 0.13% and 2.58%, respectively.
Turning to `Cc1cc(-c2ccccn2)cc(C)c1/C=C/c1cncc(-c2nn[nH]n2)c1`, the inhibition in assay [1] stood at 5.98%; in [2], 1.6%; in assay [3], 2.75%; in assay [4], 5.75%; in assay [5], 4.38%; in assay [6] it was 0.78%. Moreover, the inhibition is 3.18% in assay [7]; 2.68% in [8]; 7.82% in [9]; 5.24% in assay [10]; 5.99% in assay [11]; 5.02% in assay [12]. The inhibition is 5.56% in [13]; 11.3% in assay [14]; 12% in assay [15]; 9.28% in assay [16]; 14.4% in [17]; 1.45% in assay [18]. Besides, the inhibition in assay [19] is 12.3%; in [20] it was 4.53%.

For the origin of these results see ChEMBL document CHEMBL1961873, “Compounds: GSK PKIS; Assays: Nanosyn kinase panel” (2012).
